# Measurements: PubChem BioAssay (NCATS)
# Results filed as inconclusive are left out. A call without a number means that no potency is given here. Active and inactive are the calls of the source. Calls follow the shape of the dose curve; as a rule, active = well fitted inhibition curve with a large enough effect; inconclusive = small, poorly fitted or top-dose-only effect; inactive = flat fitted curve, though single readings scatter.
# Tested on: CP266
# Assay: qHTS profiling for inhibitors of Plasmodium falciparum proliferation (AID 504749); also: nearly all actives have a fitted effect of over 60% in size
# Settings: P. falciparum in erythrocytes, SYBR Green DNA, 72 h; series mostly up to 28.7 µM
# Summary of the method: (§1)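 Three-day growth assay of blood-stage parasites in erythrocytes (0.3% parasitemia, 2.5% hematocrit) at 37 C, 5% CO2, quantified by SYBR Green DNA staining after overnight detergent lysis.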
# Potency is read from the fitted curve at half-maximal effect.
row,Structure (SMILES),Potency
1,CCN(CCO)CCCC(C)Nc1ccnc2cc(Cl)ccc12 (stereo not drawn),inactive
2,Cc1nc2n(c(=O)c1CCN1CCC(c3noc4cc(F)ccc34)CC1)CCCC2,inactive
3,C=C(c1ccc(C(=O)O)cc1)c1cc2c(cc1C)C(C)(C)CCC2(C)C,inactive
4,NNc1nncc2ccccc12,inactive
5,COCCCOc1ccnc(CS(=O)c2nc3ccccc3[nH]2)c1C (stereo not drawn),inactive
6,Cc1cc(=O)oc2cc(O)ccc12,inactive
7,CCCCCCCCCCCCCCCCCCCCCCO,inactive
8,O=C1CCc2ccc(OCCCCN3CCN(c4cccc(Cl)c4Cl)CC3)cc2N1,inactive
9,COc1ccc2cc([C@H](C)C(=O)O)ccc2c1,inactive

# Tested on: CP268
# Assay: as above
# Settings: P. falciparum in erythrocytes, SYBR Green DNA, 72 h; series mostly up to 28.7 µM
# Summary of the method: as §1
row,Structure (SMILES),Potency
1,CCN(CCO)CCCC(C)Nc1ccnc2cc(Cl)ccc12 (stereo not drawn),inactive
2,Cc1nc2n(c(=O)c1CCN1CCC(c3noc4cc(F)ccc34)CC1)CCCC2,inactive
3,C=C(c1ccc(C(=O)O)cc1)c1cc2c(cc1C)C(C)(C)CCC2(C)C,inactive
4,Cc1cccc(C)c1OCC(=O)N[C@@H](Cc1ccccc1)[C@@H](O)C[C@H](Cc1ccccc1)NC(=O)[C@H](C(C)C)N1CCCNC1=O,9.53 µM (active)
5,CC(C)c1ccc2oc3nc(N)c(C(=O)O)cc3c(=O)c2c1,inactive
6,CCCCC(CC)COC(=O)C(C#N)=C(c1ccccc1)c1ccccc1 (stereo not drawn),inactive
7,Cc1nc(Nc2ncc(C(=O)Nc3c(C)cccc3Cl)s2)cc(N2CCN(CCO)CC2)n1,inactive
8,COc1ccc(C2(C#N)CCC(C(=O)O)CC2)cc1OC1CCCC1 (stereo not drawn),inactive
9,COCCCOc1ccnc(CS(=O)c2nc3ccccc3[nH]2)c1C (stereo not drawn),inactive
